Source: PubChem BioAssay (NCI)
About 79,000 compounds went through this panel and 15% of them were active in at least one assay; those are over-represented in the sample as a whole. Active and inactive are the calls of the source. No stated cut-off is given here; in the data, active means growth inhibition above about 70%; inactive means the rest.

Columns and labels:
[1] = NCI Yeast Anticancer Drug Screen. Data for the rad52 strain (AID 147);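 further: 0% = growth of vehicle-treated control cultures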; conditions: S. cerevisiae rad52 mutant growth inhibition, hits give high values
Procedure, shortened: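 Read-out: growth inhibition versus vehicle-treated controls. Cells were a DNA repair-deficient yeast strain treated with compounds.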

[2] = NCI Yeast Anticancer Drug Screen. Data for the wt1 strain (AID 149);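 further: 0% = growth of vehicle-treated wt1 cultures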; conditions: S. cerevisiae wt1 strain (SPY 50644) growth inhibition, hits give high values
Procedure, shortened: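 Readout: yeast growth inhibition, normalised to vehicle controls, in the wt1 strain exposed to test compounds.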

[3] = NCI Yeast Anticancer Drug Screen. Data for the rad50EPP+ strain (AID 151);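 further: 0% = growth of vehicle-treated control cultures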; conditions: S. cerevisiae rad50 mutant strain, hits give high values
Procedure, shortened: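 Growth inhibition read against vehicle controls in rad50EPP+ yeast, a strain altered in DNA damage repair, after compound exposure.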

[4] = NCI Yeast Anticancer Drug Screen. Data for the mgt1 strain (AID 153); conditions: S. cerevisiae mgt1 mutant growth inhibition, hits give high values
Procedure, shortened: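 mgt1 yeast grown with test compound; read-out is growth inhibition versus vehicle-treated cultures.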

[5] = NCI Yeast Anticancer Drug Screen. Data for the rad50 strain (AID 155);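 further: 0% = growth of vehicle-only cultures of the same strain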; conditions: S. cerevisiae rad50 strain growth inhibition, hits give high values
Procedure, shortened: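 Compounds were tested on a yeast strain with an engineered DNA damage repair alteration; the reported value is growth inhibition normalised to vehicle treatment.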

[6] = NCI Yeast Anticancer Drug Screen. Data for the mec2-1 strain (AID 157); conditions: S. cerevisiae mec2-1 strain, hits give high values
Procedure, shortened: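 Yeast mec2-1 mutant treated with compound. Readout: growth inhibition vs vehicle controls.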

[7] = NCI Yeast Anticancer Drug Screen. Data for the rad14 strain (AID 159);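 further: 0% = growth of vehicle-treated control cultures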; conditions: S. cerevisiae rad14 strain growth inhibition, hits give high values
Procedure, shortened: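 Compound-treated yeast with a defined DNA-repair lesion; growth inhibition normalised to vehicle-treated cultures.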

[8] = NCI Yeast Anticancer Drug Screen. Data for the sgs1 mgt1 strain (AID 161);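 further: 0% = growth of cultures given vehicle only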; conditions: S. cerevisiae sgs1 mgt1 strain, hits give high values
Procedure, shortened: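 Mutant yeast exposed to compound; growth scored against vehicle-only wells.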

[9] = NCI Yeast Anticancer Drug Screen. Data for the CLN2oe strain (AID 163);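 further: 0% = growth of vehicle-only control cultures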; conditions: S. cerevisiae CLN2oe strain, hits give high values
Procedure, shortened: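 Read-out: yeast growth inhibition, expressed relative to vehicle-only controls. The strain bears an engineered cell-cycle alteration.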

[10] = NCI Yeast Anticancer Drug Screen. Data for the cln2 rad14 strain (AID 165);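 further: 0% = growth equal to vehicle treated cultures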; conditions: S. cerevisiae cln2 rad14 strain, hits give high values
Procedure, shortened: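 cln2 rad14 yeast strain; compound exposure; growth inhibition read vs vehicle controls.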

[11] = NCI Yeast Anticancer Drug Screen. Data for the bub3 strain (AID 167); conditions: S. cerevisiae bub3 mutant strain, hits give high values
Procedure, shortened: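 Growth of a checkpoint-deficient yeast mutant is measured after compound exposure. Values represent inhibition relative to vehicle.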

[12] = NCI Yeast Anticancer Drug Screen. Data for the wt2 strain (AID 169);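 further: 0% = growth of vehicle-treated yeast cultures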; conditions: S. cerevisiae wt2 strain growth inhibition, hits give high values
Procedure, shortened: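 Read-out: growth inhibition versus vehicle-treated control cultures after compound exposure of the yeast strain.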

[13] = NCI Yeast Anticancer Drug Screen. Data for the mlh1 strain (AID 171);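 further: 0% = growth of vehicle-treated control cultures of the same strain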; conditions: S. cerevisiae mlh1 strain growth inhibition, hits give high values
Procedure, shortened: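 Read-out: growth inhibition versus vehicle controls. Strain: engineered yeast with a defined DNA repair or cell cycle defect, compound-treated.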

[14] = NCI Yeast Anticancer Drug Screen. Data for the sgs1 strain (AID 173);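 further: 0% = growth of vehicle-only control cultures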; conditions: S. cerevisiae sgs1 mutant, hits give high values
Procedure, shortened: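 Read-out: yeast growth inhibition relative to vehicle controls, following compound exposure of a strain with a defined DNA repair/cell cycle alteration.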

[15] = NCI Yeast Anticancer Drug Screen. Data for the mlh1 rad18 strain (AID 175); conditions: S. cerevisiae mlh1 rad18 strain growth inhibition, hits give high values
Procedure, shortened: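 Yeast w/ defined DNA-repair lesions; compound exposure; growth vs vehicle controls → % inhibition.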

[16] = NCI Yeast Anticancer Drug Screen. Data for the rad18 strain (AID 177); conditions: S. cerevisiae rad18 mutant growth inhibition, hits give high values
Procedure, shortened: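 Readout: growth inhibition vs vehicle controls. Cells: genetically altered yeast strain, DNA repair defect.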

[17] = at 5.0 µM (retest, dose inferred, filed as 0.5)
[18] = at 50.0 µM (retest, dose inferred, filed as 5.0)

Measured: growth inhibition

O=C1c2cccc3cccc(c23)C(=O)N1CCNCCN1C(=O)c2cccc3cccc(c23)C1=O
active: [5]; [18] 84% | [5]; at 50.0 µM 86.1%
inactive: [1]; at 1.2 µM 1% | [1]; at 3.7 µM 3% | [1]; at 11.0 µM 5% | [1]; at 33.0 µM 14% | [1]; at 100.0 µM 34% | [2]; at 1.2 µM 0% | [2]; at 3.7 µM 0% | [2]; at 11.0 µM -1% | [2]; at 33.0 µM 1% | [2]; at 100.0 µM 5% | [3]; at 1.2 µM -1% | [3]; at 3.7 µM 0% | [3]; at 11.0 µM 0% | [3]; at 33.0 µM 2% | [3]; at 100.0 µM 10% | [4]; at 1.2 µM -3% | [4]; at 3.7 µM 0% | [4]; at 11.0 µM -1% | [4]; at 33.0 µM 1% | [4]; at 100.0 µM 2% | [5]; at 1.2 µM 1% | [5]; at 3.7 µM 3% | [5]; [17] 19% | [5]; at 11.0 µM 6% | [5]; at 33.0 µM 21% | [5]; at 100.0 µM 53% | [6]; at 1.2 µM -3% | [6]; at 3.7 µM -4% | [6]; [17] 6% | [6]; at 11.0 µM -3% | [6]; at 33.0 µM 2% | [6]; [18] 4% | [6]; at 50.0 µM 26.4% | [6]; at 100.0 µM 5% | [7]; at 1.2 µM 0% | [7]; at 3.7 µM 1% | [7]; at 11.0 µM 0% | [7]; at 33.0 µM -1% | [7]; at 100.0 µM 4% | [8]; [17] 5% | [8]; [18] 10% | [8]; at 50.0 µM 15.5% | [9]; at 1.2 µM -1% | [9]; at 3.7 µM -2% | [9]; at 11.0 µM 4% | [9]; at 33.0 µM -1% | [9]; at 100.0 µM -1% | [10]; [17] 6% | [10]; [18] 6% | [10]; at 50.0 µM 15.9% | [11]; at 1.2 µM 0% | [11]; at 3.7 µM 1% | [11]; [17] 2% | [11]; at 11.0 µM -2% | [11]; at 33.0 µM -4% | [11]; [18] 1% | [11]; at 50.0 µM 0.65% | [11]; at 100.0 µM -3% | [12]; at 1.2 µM 0% | [12]; at 3.7 µM 0% | [12]; at 11.0 µM 0% | [12]; at 33.0 µM 1% | [12]; at 100.0 µM 5% | [13]; at 1.2 µM 0% | [13]; at 3.7 µM -3% | [13]; at 11.0 µM -1% | [13]; at 33.0 µM 0% | [13]; at 100.0 µM 2% | [14]; at 1.2 µM -1% | [14]; at 3.7 µM -2% | [14]; at 11.0 µM -1% | [14]; at 33.0 µM -1% | [14]; at 100.0 µM 4% | [15]; [17] 4% | [15]; [18] 18% | [15]; at 50.0 µM 7.55% | [16]; at 1.2 µM -3% | [16]; at 3.7 µM -2% | [16]; at 11.0 µM -1% | [16]; at 33.0 µM -1% | [16]; at 100.0 µM 6%

S=C1C(=Nc2ccccc2)N(c2ccccc2)/C(=N\c2ccccn2)N1c1ccccc1
active: [1]; at 33.0 µM 99% | [1]; at 100.0 µM 93% | [2]; at 33.0 µM 98% | [2]; at 100.0 µM 98% | [4]; at 33.0 µM 99% | [4]; at 100.0 µM 97% | [5]; at 33.0 µM 98% | [5]; [18] 97% | [5]; at 50.0 µM 98.1% | [5]; at 100.0 µM 91% | [6]; at 33.0 µM 99% | [6]; [18] 98% | [6]; at 50.0 µM 97.9% | [6]; at 100.0 µM 97% | [7]; at 33.0 µM 99% | [7]; at 100.0 µM 95% | [8]; [18] 98% | [8]; at 50.0 µM 98% | [9]; at 33.0 µM 99% | [9]; at 100.0 µM 97% | [10]; [18] 97% | [10]; at 50.0 µM 97.4% | [11]; at 33.0 µM 99% | [11]; [18] 97% | [11]; at 50.0 µM 97.7% | [11]; at 100.0 µM 99%
inactive: [1]; at 1.2 µM -2% | [1]; at 3.7 µM 1% | [1]; at 11.0 µM 44% | [2]; at 1.2 µM -4% | [2]; at 3.7 µM -4% | [2]; at 11.0 µM 21% | [3]; at 1.2 µM -3% | [3]; at 3.7 µM -4% | [3]; at 11.0 µM -3% | [3]; at 33.0 µM 11% | [3]; at 100.0 µM 37% | [4]; at 1.2 µM -6% | [4]; at 3.7 µM -5% | [4]; at 11.0 µM 36% | [5]; at 1.2 µM -3% | [5]; at 3.7 µM -2% | [5]; [17] 41% | [5]; at 11.0 µM 46% | [6]; at 1.2 µM -7% | [6]; at 3.7 µM -1% | [6]; [17] 24% | [6]; at 11.0 µM 28% | [7]; at 1.2 µM -4% | [7]; at 3.7 µM -2% | [7]; at 11.0 µM 36% | [8]; [17] 10% | [9]; at 1.2 µM -8% | [9]; at 3.7 µM -11% | [9]; at 11.0 µM 37% | [10]; [17] 28% | [11]; at 1.2 µM -7% | [11]; at 3.7 µM -13% | [11]; [17] 0% | [11]; at 11.0 µM 31%
